In the library only some 7.9% were active in any assay of this set; here they are far more common.
HT1080-NT tox – kills 2HG-producing HT-1080-NT fibrosarcoma cells; HT-1080-NT fibrosarcoma viability, CellTiter-Glo ATP luminescence, 48 h; Potency, µM (series often up to 46.1 µM), for the others: at the top dose activity, negative = less viability, most hits filed as cytotoxic; 1.6% of 360,000 active; AID 686970;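 further: NT is the 2HG producing partner of a matched IDH1 knockdown line; 0% = DMSO-treated cells and -100% = media-only wells without cells; nearly all actives have a fitted effect of over 55% in size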
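Fibrosarcoma NT cells, 750 per well in 5% FBS RPMI, were exposed to compound for 48 hours. Viability: CellTiter-Glo luminescence.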
KB-V1 cytotox – KB-V1 MDR subline cytotoxicity. KB-V1 MDR cells viability, CellTiter-Glo, 72 h. Potency, µM (doses to about 46.1 µM), hits mostly cytotoxic. 3.4% of 400,000 active. AID 1347076; further: on the % scale 0 is the no-effect control and ±100 the full control effect; nearly all actives have a fitted effect of over 60% in size
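Cytotoxicity via CellTiter-Glo luminescence after 72 h compound exposure at 37 degrees C. Cells: drug-selected KB-V1 line, DMEM phenol-red free plus 10% FBS. Compounds tested at multiple concentrations; normalized data fitted to concentration-effect curves.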
SW480 rerep – induces DNA re-replication in SW480 colon adenocarcinoma cells; SW480 DNA re-replication, Hoechst DNA content imaging, 48 h; Potency, µM (titrated, usually from 46.1 µM), inactives show top-dose re-replication activation, hits mostly activators; 1.8% of 340,000 active; further: % of control where 0% means no effect; nearly all actives have a fitted effect of over 55% in size
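Readout is total intensity of Hoechst-stained nuclei, excited at 405 nm and collected at 500-530 nm. Compound treatment lasted 48 hr at 37 C in 5% CO2 before staining.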
MCF10A rerep – inducers of DNA re-replication in MCF 10A breast cells | MCF 10A DNA re-replication, Hoechst nuclear intensity, 48 h | Potency, µM (series often up to 46.1 µM), inactives show at the top dose activity, positive = re-replication, actives largely listed as activators | 2.9% of 350,000 active | AID 624296; further: % of control where 0% means no effect; nearly all actives have a fitted effect of over 50% in size
KB-3-1 tox – KB-3-1 parental cell cytotoxicity | 1.4% of 400,000 active | Potency, µM (doses to about 46.1 µM), most hits filed as cytotoxic | AID 1347075 | KB-3-1 viability, CellTiter-Glo ATP luminescence, 72 h; further: on the % scale 0 is the no-effect control and ±100 the full control effect; nearly all actives have a fitted effect of over 60% in size
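Parental KB-3-1 adenocarcinoma cells in phenol-red-free DMEM with 10% FBS were pin-treated with compounds at several concentrations, incubated 72 h at 37 °C, and viability read by CellTiter-Glo luminescence; concentration-effect curves were fitted after normalization.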
HT1080 IDH1KD tx – toxicity to HT-1080 IDH1 knockdown cells (counter line); HT-1080 IDH1 knockdown viability, ATP luminescence, 48 h; Potency, µM (top dose mostly 46.1 µM), for inactives: at the highest dose activity, negative = toxicity, most hits filed as cytotoxic; 2% of 360,000 active;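 further: 0% = DMSO wells and -100% = cell-free medium wells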
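% activity derives from luminescence (CellTiter-Glo), normalised to DMSO and no-cell wells. HT-1080-IDH1KD cells, 750/well, had 48 h compound exposure at 37 °C.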
* marks the source's active call; other numbers are inactive results; i = inactive; ? = inconclusive; . = no result shown. The call rests on the fitted dose curve; in most records, active means well fitted curve in the direction sought with a large enough effect; inconclusive means small, poorly fitted or top-dose-only effect, or another doubt; inactive means no such curve, though single readings can be large; an effect the other way counts as inactive or inconclusive. Potency means the concentration at half of the fitted maximal effect.

SMILES | HT1080-NT tox | KB-V1 cytotox | SW480 rerep | MCF10A rerep | KB-3-1 tox | HT1080 IDH1KD tx
CC1CCCC=CC2CC(OC(=O)CN(C)C)CC2C(O)C=CC(=O)O1 (centres undefined) | ? | ? | ? | ? | 0.0082µM* | 0.029µM*
CCOc1ccc(NC(=O)CCc2nnc3n(C)c(=O)c4sccc4n23)cc1 | . | i | . | . | i | .
CCOC(=O)/C=C1\SCC(=O)N1CC(=O)Nc1ccc2c(c1)CCC2 | 11% | ? | ? | 9.2µM* | i | ?
CC(=O)N1c2ccccc2CC1C(=O)N1CCN(c2cc(Cl)ccc2C)CC1 (centres undefined) | . | i | . | . | i | .
COc1ccc(NC(=O)CSC2=Nc3ccccc3C3=NC(Cc4ccccc4)C(=O)N23)cc1 (centres undefined) | . | i | . | . | i | .
Cc1ccc(S(=O)(=O)Nc2ccc(Br)cc2/C=N/n2cnnc2)cc1 | 13µM* | i | 10% | 0% | i | ?
Cn1cnc([N+](=O)[O-])c1Cl | 12% | i | -13% | ? | i | 12%
NC(c1ccccc1)c1csc(Nc2ccc(S(N)(=O)=O)cc2)n1 (centres undefined) | 1% | i | . | . | i | 0%
Cc1cc(C(=O)N/N=C\c2cc(C(C)(C)C)ccc2O)n[nH]1 | ? | i | ? | -14% | ? | ?
CCC(=O)NC(c1ccc(OC)cc1)c1c(O)ccc2ccccc12 (centres undefined) | . | ? | ? | 20% | ? | .
COCCNC(=O)[C@H](CSCc1ccccc1)N1Cc2ccccc2C1=O | 3% | 9.2µM* | -7% | -2% | i | 0%
COc1ccc(C(=O)NCCS(=O)(=O)NCc2ccc(F)cc2)cc1 | -2% | i | 3.7µM* | 18% | i | 5%
COc1ccccc1C(=O)Nc1ccc(N2CCCCC2)cc1 | -16% | 21µM* | -3% | 6% | i | -21%
CCOc1ccc(NC(=O)C2(c3cccs3)CCOCC2)cc1 | . | i | . | . | i | .
Cc1ccc(OCc2cc(C(=O)N(C)CCc3nc4ccccc4[nH]3)no2)cc1C | ? | i | ? | 21µM* | i | -10%
Cc1ccc(C2CC(=O)n3nc(-c4ccc(F)cc4)nc3S2)cc1 (centres undefined) | . | i | . | . | ? | .
CCc1cc(=O)oc2c(C)c3c(cc12)CN(CCc1ccccc1)CO3 | . | i | . | . | i | .
Cc1ccc(C)c2c1cc(C)c1nnc(SCC(=O)N3CCCc4ccccc43)n12 | 0% | 9.2µM* | -141% | 4% | ? | -5%
CC1CCC/C(=C(\C#N)c2nc(-c3cc4ccccc4oc3=O)cs2)C1 (centres undefined) | -6% | 8.2µM* | -2% | 16% | ? | -1%
CCN(CC)c1ccc(NC(=O)c2c(OC)cccc2OC)c(C)c1 | 21% | i | 2% | 0% | i | 9%
Cc1c(C(=O)NCc2ccccn2)oc2c(Cl)cccc12 | 6% | 8.2µM* | 0% | 12% | i | 0%
O=C(NCCC1CCCCN1S(=O)(=O)c1ccc(F)cc1)C(=O)NCc1ccncc1 (centres undefined) | 12% | i | 0% | 15% | i | 13%
CC1CCN(CC(CS(=O)(=O)c2ccc([N+](=O)[O-])cc2)N2CCC(C)CC2)CC1 (centres undefined) | -3% | ? | 2.9µM* | 1.8µM* | 5.2µM* | 5%
CCc1noc(C)c1C(=O)NNC(=O)c1cc(OC)c(OC)c(OC)c1 | 7% | i | 18µM* | -15% | i | -2%
COc1ccc(NC(=O)C2=C(C)Nc3ncnn3C2c2sccc2C)cc1 (centres undefined) | . | i | . | . | i | .
COc1ccccc1CNC(=O)COC(=O)Cn1cnc2ccccc21 | 1% | i | ? | 0.82µM* | i | 1%
COc1cc(Br)c(CC2c3cc(OC)c(OC)cc3CCN2C)cc1OC (centres undefined) | 1% | 21µM* | 0% | -1% | i | -8%
